Active and inactive are the calls of the source. The calls were made as follows: active = hit-call score of the fitted dose curve at least 0.9, where 1 is the maximum; inactive = score below 0.9.
Assay: ATG_TGFb_CIS: Attagene CIS-FACTORIAL HepG2 Assay for human Transforming Growth Factor (TGF) (AID 2282967)
Details: HepG2 Attagene CIS TGFb reporter, mRNA transcription; actives raise or lower the signal
Procedure: ATG_CIS is a cell-based, multiplexed-readout assay that uses HepG2, a human liver cell line, with measurements taken at 24 hours after chemical dosing in a 24-well plate.ATG_TGFb_CIS is one of 52 assay component(s) measured or calculated from the ATG_CIS assay. It is designed to make measurements of mRNA induction, a form of inducible reporter, as detected with fluorescence intensity signals by Reverse transcription polymerase chain reaction (RT-PCR) and Capillary electrophoresis technology.Data from the assay component ATG_TGFb_CIS was analyzed into 1 assay endpoint. This assay endpoint, ATG_TGFb_CIS, was analyzed with bidirectional fitting relative to DMSO as the negative control and baseline of activity. Using a type of inducible reporter, measures of mRNA for gain or loss-of-signal activity can be used to understand the reporter gene at the transcription factor-level as they relate to the gene TGFB1. Furthermore, this assay endpoint can be referred to as a primary readout, because this assay has produced multiple assay endpoints where this one serves a reporter gene function. To generalize the intended target to other relatable targets, this assay endpoint is annotated to the growth factor intended target family, where the subfamily is transforming growth factor beta.
Human liver HepG2 cells are transiently transfected with multiple reporter transcription units (MRTUs) in 6-well plates using FuGene 6 reagent (Roche; 3 ml FuGene/1 mg DNA). The MRTU constructs are regulated by a cis-regulating element (promoter). […] A major difference between the CIS and TRANS system is that in CIS activities of endogenous TFs are measured, whereas the TRANS assay evaluates changes in activities of exogenous, chimeric NR-Gal4 proteins. […] At the end of 24 hour incubation, total RNA was isolated using TriZol reagent (Invitrogen). The isolated RNA is then reverse-transcribed using oligo(dT) primer and Mo-MLV reverse transcriptase (Invitrogen) with DNAse I (Ambion) treatment for 30 min. The one-tenth of the produced cDNA was amplified by PCR using Taq DNA polymerase (Invitrogen) and two reporter sequence-specific primers. The PCR products were fluorescently labeled by primer extension with 6-arboxyfluorescein (6-FAM) 5'-labeled reporter sequence-specific primer (2 min at 95 C, 20 s at 68 C and 10 min at 72 C) and these products were digested with 5U of HpaI (New England Biolabs) for 2h at 37 C. The fragments were purified using Qiaquick PCR columns (Qiagen), analyzed on an ABI 3130xL genetic analyzer (Applied Biosystems) with peak positions identified by using a set of X-rhodamine (ROX)-labeled MapMarker1000 molecular weight standards (BioVentures). The raw capillary electrophoresis data was processed using Attagraph software (Attagene).

| Compound | outcome |
| --- | --- |
| CCCCCCCOC(C)=O | inactive |
| S=c1[nH][nH]c(=S)s1 | inactive |
| Cc1cccc(O)c1 | inactive |
| COc1cc(OC)c2ccc(=O)oc2c1 | inactive |
| OC[C@H]1O[C@@H](O[C@H]2[C@H](O)[C@@H](O)[C@H](O)O[C@@H]2CO)[C@H](O)[C@@H](O)[C@H]1O | inactive |
| COC(=O)c1ccc(C(=O)OC)cc1 | inactive |
| CC(=O)CCC(=O)O | inactive |
| CC(=O)Nc1cc(S(=O)(=O)O)cc2cc(S(=O)(=O)O)c(N=Nc3ccccc3)c(O)c12 | inactive |
| CCCCCCC(C)O (stereo not given) | inactive |
| CCCCCCCCCCOC(=O)c1ccccc1C(=O)OCCCCCCCC | inactive |
| COc1ccc(OC)cc1 | inactive |
| O=S1(=O)CC(Cl)(Cl)C(Cl)(Cl)C1 | inactive |
| COc1ccc2[nH]cc(CCNC(C)=O)c2c1 | inactive |
| CC(=O)c1ccc(C)cc1 | inactive |
| CC(C)=CCCC(C)=CC(=O)O | inactive |
| CC(=O)CC(=O)N(C)C | inactive |
| CC(C)(C)c1cc(CCC(=O)OCCSCCOC(=O)CCc2cc(C(C)(C)C)c(O)c(C(C)(C)C)c2)cc(C(C)(C)C)c1O | inactive |
| CC(C)C(=O)c1ccccc1 | inactive |
| [Na+] | inactive |
| CCOc1ccc(NC(C)=O)cc1 | inactive |

| Compound | outcome |
| --- | --- |
| CC1(C)[C@H](C=C(Cl)Cl)[C@H]1C(=O)OCc1cccc(Oc2ccccc2)c1 | inactive |
| CC1=CC(C)C(C=O)C(C)C1 (stereo not given) (tested in a mixture with another compound) | inactive |
| CCC(C)(C)C1CCC(OC)CC1 (stereo not given) | inactive |
| CCOC(=O)C=Cc1ccccc1 | inactive |
| CCOCC(C)O (stereo not given) | inactive |
| CC(C)N1C(=O)c2ccccc2C1=O | inactive |
| CCC(=O)OC/C=C(\C)CCC=C(C)C | inactive |
| CCC(C)(CCCC(C)C)OC(C)=O (stereo not given) | inactive |
| c1ccc2c(c1)-c1ccc3ccc4cccc5cc-2c1c3c45 | inactive |
| CC=CC(=O)C1=C(C)C=CCC1(C)C | inactive |
| O=C(O)c1cc2ccccc2cc1O | inactive |
| C=CCOC(=O)/C=C\C(=O)OCC=C | inactive |
| CCC(=O)OC(C)(C)C1CC=C(C)CC1 (stereo not given) | inactive |
| c1ccc(OCCOc2ccccc2)cc1 | inactive |
| CC(C)N(c1ccccc1)C(C)C | inactive |
| CCCCCC#CC(=O)OC | inactive |
| CCCCOC(=O)C(C)OC(=O)CCC (stereo not given) | inactive |
| CC(O)COCC(C)O (stereo not given) | inactive |
| O=C1CCC(=O)N1 | inactive |
| CCCCCCOc1ccc(O)cc1 | inactive |

Reference: PubChem BioAssay (EPA / NIEHS)
